Measurements taken from PubChem BioAssay (NCI).
This is part of a sample that, as a whole, favours compounds with a hit. Of some 83,000 tested, about 20% had one in any assay.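 How to read the values: 0–100, growth inhibition (40 = 60% inhibited); 0, no net growth; -100 to 0, cell death (-40 = 40% of starting cells died; -100 = all dead).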 Unmarked numbers belong to inactive results. Active and inactive are the calls of the source.

tested on: T-47D breast; assay: NCI-60 one-dose screen, 48 h (100 = growth as untreated, 0 = no growth, -100 = all killed); conditions: 10 µM
Experimental: Growth inhibition of the T-47D human tumor cell line is measured as a screen for anti-cancer activity. Cells are grown in 96 well plates and exposed to the test compound for 48 hours. Compounds are tested at a single concentration, which is 10^-5 M for most compounds. The reported endpoint is percent growth (GI% or GIPRCNT), where numbers from 0 - 100% represent growth inhibition, and numbers from -100% - 0 represent cell death. For example, a value of 40 represents 60% growth inhibition. A value of 0 means no net growth occurred over the course of the experiment. A value of -40 indicates 40% of cells at the beginning of the experiment died by the end of the experiment. A value of -100 means all cells are dead at the end of the experiment.
NCI-60 Human Tumor Cell Lines Screen was performed using the standard one-dose NCI protocol, which is described in more detail at https://dtp.cancer.gov/discovery_development/nci-60/default.htm.
Compounds with GIPRCNT values below 10 were considered active. Activity score was based on GIPRCNT using the following formula: […]
Score is 0 for GIPRCNT values of 100 or above, 50 for GIPRCNT values of 0, and 100 for GIPRCNT values of -100.

Structure (SMILES)	growth
COc1cc2cc(C(=O)N3C[C@@H](CCl)c4c3cc(OC(=O)N3CCN(C(=O)CCC(=O)N5CCN(C)CC5)[C@@H]5CSSC[C@@H]53)c3ccccc43)[nH]c2c(OC)c1OC	1.49% (active)
Cc1c2oc3c(C)ccc(C(=O)N[C@@H]4C(=O)N[C@H](C(C)C)C(=O)N5CCC[C@H]5C(=O)N(C)CC(=O)N(C)[C@@H](C(C)C)C(=O)OC4C)c3nc-2c(C(=O)N[C@@H]2C(=O)N[C@H](C(C)C)C(=O)N3CC(=O)C[C@H]3C(=O)N(C)CC(=O)N(C)[C@@H](C(C)C)C(=O)OC2C)c(N)c1=O (stereo not given in full)	-5% (active)
CC[C@@]12CC(C(=O)OC)=C3Nc4cc5c(cc4[C@@]34CCN(C[C@H]3O[C@H]31)[C@@H]24)[C@@H]1[C@H](O5)[C@@H](O)[C@@]2(CC)CC(C(=O)OC)=C3Nc4cc(OC)ccc4[C@@]34CCN1[C@@H]24	25.7%
COc1cc(OC)c(S(=O)(=O)N(CCCl)CCCl)cc1C(=O)/C=C/c1ccc(C)cc1	88%
COCCOCCOCCOc1ccc(-n2cc(CCCN(CCNc3ccnc4cc(Cl)ccc34)C(=O)CCC(=O)O[C@@H]3O[C@@H]4OC5(C)CC[C@H]6[C@H](C)CC[C@@H]([C@H]3C)[C@@]46OO5)nn2)cc1	20.6%
CC(=O)Oc1ccccc1C(=O)[Se]C(=NC(C)C)NC(C)C	-45.6% (active)
O=C(/C=C/c1ccc(Cl)cc1)c1nc2ccccc2n1Cc1ccc(Br)cc1	28%
O=C(/C=C/c1ccccc1)c1nc2ccccc2n1Cc1ccc(Br)cc1	-31.3% (active)
O=C(/C=C/c1ccco1)c1nc2ccccc2n1Cc1ccc(Br)cc1	4.25% (active)
CCC[Se]C(=O)c1ccc(C(=O)[Se]CCC)s1	30%
CC(C)C[C@H](NC(=O)CNC(=O)C[C@H]1O[C@@H]2OC3(C)CC[C@H]4[C@H](C)CC[C@@H]([C@H]1C)[C@@]24OO3)B(O)O	-32.8% (active)
CC[C@]12C=CCN3CC[C@@]4(c5ccc(OC)cc5N(C)[C@H]4[C@@](O)(C(=O)OC)[C@@H]1OC(=O)CCC[P+](c1ccc(C)cc1)(c1ccc(C)cc1)c1ccc(C)cc1)[C@@H]32	-78.4% (active)
C=CC[Se]C(=O)c1ccc(C(=O)[Se]CC=C)s1	-40.4% (active)
C=CC[Se]C(=O)c1cncc(C(=O)[Se]CC=C)c1	-42.2% (active)
COC(=O)c1ccc(-n2cc(CCCN(CCNc3ccnc4cc(Cl)ccc34)C(=O)CCC(=O)O[C@@H]3O[C@@H]4OC5(C)CC[C@H]6[C@H](C)CC[C@@H]([C@H]3C)[C@@]46OO5)nn2)cc1	37.6%
Cc1ccc2[nH]c(=S)n(-c3ccc(F)cc3)c(=O)c2c1	93.5%
CC[C@]12C=CCN3CC[C@@]4(c5ccc(OC)cc5N(C)[C@H]4[C@@](O)(C(=O)OC)[C@@H]1OC(=O)CCCC[P+](c1ccc(C)cc1)(c1ccc(C)cc1)c1ccc(C)cc1)[C@@H]32	-64.5% (active)
CC1=C(CCC=O)C2=C(C)C3(CC3)[C@@](C)(O)C(=O)C2=C1	-41.3% (active)
CC1=C(C=O)C2=C(C)C3(CC3)[C@@](C)(O)C(=O)C2=C1	13.5%
C[C@H]1[C@@H](CC(=O)N[C@@H](Cc2coc3ccccc23)B(O)O)O[C@@H]2OC3(C)CC[C@H]4[C@H](C)CC[C@@H]1[C@@]24OO3	-27.7% (active)

Structure (SMILES)	growth
COc1ccc(OC)c(/C=C/C(=O)c2nc3ccccc3n2Cc2ccc(F)cc2)c1	10.5%
CN(C)CCc1cn(C2CCC2)c2cccc(O)c12	69.9%
CCOP(=O)(CC(F)(F)C(F)(F)F)OCC	17.3%
C#CC[Se]C(=O)c1ccc2n[se]nc2c1	62.9%
COc1cc2cc(C(=O)N3C[C@@H](CCl)c4c3cc(OC(=O)N3CCN(C)[C@@H]5CSSC[C@H]53)c3ccccc43)[nH]c2c(OC)c1OC	-11.8% (active)
COc1cc2cc(C(=O)N3C[C@@H](CCl)c4c3cc(OC(=O)N3CCN(C)[C@@H]5CSSC[C@@H]53)c3ccccc43)[nH]c2c(OC)c1OC	-5.73% (active)
COc1cc(OC)c(/C=C/C(=O)c2nc3ccccc3n2Cc2ccc(F)cc2)c(OC)c1	61.8%
O=C(/C=C/c1cccc(Br)c1)c1nc2ccccc2n1Cc1ccc(F)cc1	17.9%
O=C(/C=C/c1ccccc1Cl)c1nc2ccccc2n1Cc1ccc(F)cc1	-66.9% (active)
CC(=O)Oc1ccccc1C(=O)NC([Se])=NC1CCCCC1	-9.49% (active)
CC(C)N=C([Se])NC(=O)c1cccs1	79.4%
CC[C@]12C=CCN3CC[C@@]4(c5ccc(OC)cc5N(C)[C@H]4[C@@](O)(C(=O)OC)[C@@H]1OC(=O)CCCC[P+](C1CCCCC1)(C1CCCCC1)C1CCCCC1)[C@@H]32	3.83% (active)
O=C(/C=C/c1cccc(Br)c1)c1nc2ccccc2n1Cc1ccc(Br)cc1	-0.946% (active)
COC(=O)C[C@](O)(CCC(C)C)C(=O)O[C@H]1C(OC)=C[C@@]23CCCN2CCc2cc4c(cc2[C@@H]13)OCO4	-7.42% (active)
COP(=O)(CC(F)(F)C(F)(F)F)OC	13.2%
COc1ccc(/C=C/C(=O)c2nc3ccccc3n2Cc2ccc(Br)cc2)cc1	31.1%
C=CCN=C([Se])NC(=O)c1ccc2c(c1)OCO2	96.6%
CCOC(=O)C1=C(Nc2ccccc2)C(=O)OC12C(=O)Nc1ccccc12 (stereo not given)	110%
O=C(/C=C/c1ccco1)c1nc2ccccc2n1Cc1ccc(F)cc1	18%
CC[C@]12C=CCN3CC[C@@]4(c5ccc(OC)cc5N(C)[C@H]4[C@@](O)(C(=O)OC)[C@@H]1OC(=O)CCCC[P+](c1ccc(OC)cc1)(c1ccc(OC)cc1)c1ccc(OC)cc1)[C@@H]32	-46.6% (active)
